From PubChem BioAssay
Sampled rows, rich in hits. Any-hit rate of the full collection: about 21%.
CHX counter = counter-screen for Shiga toxin inhibitors: cycloheximide protein synthesis inhibition. AID 2314. actives 12% (n = 300,000). cell reporter, cycloheximide protein synthesis inhibition counterscreen. max response, %; in the data active means max response mostly above about 13%, no sharp cut-off; inactive means mostly below about 14%; further: read at 38.3 µM for the half of the compounds with a filed dose
Pf growth 48h = P. falciparum growth inhibition at 48 hours (one generation) | Potency, µM (doses to about 28.7 µM), usual class: inhibitors | AID 504832 | actives 5.9% (n = 310,000) | P. falciparum luciferase growth in erythrocytes, 48 h; active means well fitted inhibition curve with a large enough effect; inconclusive means small, poorly fitted or top-dose-only effect, or another doubt; inactive means no such curve, though single readings can be large or run the other way
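Compounds are pin-transferred into medium, infected erythrocytes (2% hematocrit, 0.1% parasitemia final) are added, and plates sit one parasite generation at 37 C in 5% CO2. Detection reagent is then added and luminescence measured.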
SARS PLP yeast = SARS-CoV PLP inhibition in yeast. S. cerevisiae expressing SARS-CoV PLpro, growth rescue. Potency, µM (titrated, usually from 32.9 µM), usual class: activators. actives 0.19% (n = 330,000). AID 485353; further: nearly all actives have a fitted effect of over 55% in size
NS1 function inh = influenza NS1 inhibition; Potency, µM (doses to about 46.1 µM); actives 0.4% (n = 270,000); further: actives are rising curves; nearly all actives have a fitted effect of over 50% in size
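Compounds were scored for reversing the slow growth caused by influenza A NS1 in S. cerevisiae, measured by optical density at 600 nm. Assay medium contained 2% galactose at pH 6.0; NS1-free yeast of the same strain were the positive control.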
Pf growth 96h = inhibits malaria parasite growth, 96 h | P. falciparum luciferase reporter growth, 96 h | Potency, µM (top dose mostly 28.7 µM), usual class: inhibitors | actives 6.9% (n = 320,000) | AID 504834; active means well fitted inhibition curve with a large enough effect; inconclusive means small, poorly fitted or top-dose-only effect, or another doubt; inactive means no such curve, though single readings can be large or run the other way
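Delayed-death screen, second-generation endpoint: infected erythrocytes, 2% hematocrit, 0.05% parasitemia final; 96 hours at 37 C, 5% CO2; luciferase detection reagent; luminescence decrease equals reduced growth.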
Shiga inhibitor = Shiga toxin inhibition; Vero cells, Shiga toxin protein synthesis inhibition reporter; inhibition, % at 38.7 µM; actives 9.2% (n = 290,000); in the data active means inhibition mostly above about 28%, no sharp cut-off; inactive means mostly below about 43%
Large screens that a line does not name were inactive. Unless noted, the call rests on the fitted dose curve.

COC(=O)N1C(=O)[C@](c2ccsc2)(C(C)C)N1C(=O)OC	CHX counter 20
CCOC(=O)CCSc1nc(C)c2ccccc2n1	CHX counter 18, Shiga inhibitor 57
COc1cc([N+](=O)[O-])cc2sc(NC(C)=O)nc12	none
O=C(NCCN1CCOCC1)c1cc(-c2cccc(O)c2)on1	none
CCN(CC)CCCNC(=O)CCC(=O)Nc1ccc2nc(N3CCCCC3)cc(C)c2c1	Pf growth 48h inconclusive (no result: NS1 function inh)
O=C1C(=O)c2ccccc2C(O)=C1CCCCl	Pf growth 48h 0.828µM, Pf growth 96h 1.85µM
O=C(COC(=O)Cc1c(Cl)cccc1Cl)NCC1CCCO1 (stereo not given)	none
O=C(CN1CCN(C(=O)c2cccc(S(=O)(=O)N3CCCC3)c2)CC1)Nc1ccccc1Cl	Pf growth 48h 10µM, Pf growth 96h inconclusive (no result: CHX counter, NS1 function inh, Shiga inhibitor)
Cc1cccc(NC(=O)CSc2nc3nc(C)cc(C)n3n2)c1	Pf growth 96h inconclusive
O=C(c1cc(-c2ccncc2)nc2ccccc12)N1CCOCC1	none (no result: CHX counter, NS1 function inh, Shiga inhibitor)
CN(CC(=O)Nc1ccccc1Br)C(=O)c1cccn1C	none (no result: CHX counter, NS1 function inh, Shiga inhibitor)
Cc1ccc(NC(=O)CSCC(=O)Nc2cc(Cl)ccc2N2CCN(C)CC2)cc1	Pf growth 48h 13.1µM, Pf growth 96h inconclusive (no result: CHX counter, NS1 function inh, Shiga inhibitor)
O=C1CSC(c2cn(-c3ccccc3)nc2-c2cccs2)N1Cc1ccccc1 (stereo not given)	none (no result: Pf growth 48h)
c1ccc(-c2n[nH]c(-c3ccccn3)n2)nc1	CHX counter 33, Shiga inhibitor 62
C#CCOCCOCCOCCNc1nc(N2CCN(C(=O)CCCCCCCCCCNC(=O)Cn3cc(CCCCCN)nn3)CC2)nc(N2CCN(C(=O)CCCCCCCCCCNC(=O)[C@@H](CCSC)n3cc(CCO)nn3)CC2)n1	Pf growth 48h 1.2µM, Pf growth 96h 1µM (no result: CHX counter, NS1 function inh, Shiga inhibitor)
COCCCNc1nc(-c2ccncc2)nc2ccccc12	Pf growth 48h inconclusive
COc1cc(/C=N/NC(=O)/C(=C/c2ccccc2)CCO)ccc1O	Pf growth 48h inconclusive
CC1(C)C(=O)OC(/C=C\c2cccc([N+](=O)[O-])c2)C(C)(C)C1=O (stereo not given)	none
COC(=O)[C@]1(Cc2ccccc2)N[C@H](CN(C)C(=O)c2ccccc2)[C@@H]2C(=O)N(Cc3ccccc3)C(=O)[C@@H]21	none (no result: CHX counter, Pf growth 48h, NS1 function inh, Pf growth 96h, Shiga inhibitor)
Cc1cccc(C2Nc3ccccc3C(=O)N2c2ccccc2)n1 (stereo not given)	none (no result: Pf growth 96h)
O=C1/C(=C/c2cccs2)NC(=S)N1C1CC1	Shiga inhibitor active
CN(C(=O)C1CCN(S(=O)(=O)c2cccc3nonc23)CC1)C1CCCCC1	Pf growth 96h inconclusive
O=C(Nc1ccccc1)OCCCc1ccccc1	CHX counter 50.1, Shiga inhibitor 133.1 (no result: NS1 function inh)
Cc1ccc(C(=O)/C=C/NCc2ccc(F)cc2)cc1	CHX counter 48, Shiga inhibitor 93
O=C(NCc1cccc(Cl)c1)c1ccc2c(c1)OCCO2	CHX counter 21 (no result: Shiga inhibitor)
O=C(C1CCCN1S(=O)(=O)c1cccc2nsnc12)N1CCCCCC1 (stereo not given)	none
O=C(CCCc1c[nH]c2ccccc12)NCCc1c[nH]c2ccccc12	Pf growth 48h inconclusive, Pf growth 96h inconclusive
CCOC(=O)c1ccc2c(c1)N(CC#N)C(=O)C(C)(C)O2	CHX counter 17, Pf growth 48h inconclusive
O=C(NCc1ccccc1)c1csc(-c2cccnc2)n1	Pf growth 48h 9.28µM
C=CCc1ccc(OC(=O)NC2CCCCC2)c(OC)c1	CHX counter 28.5, Shiga inhibitor 71.4
Clc1ccc(-c2nc3ccccn3c2CN2CCCCC2)cc1	CHX counter 19, Pf growth 48h inconclusive (no result: NS1 function inh)
COc1ccc(/C=C(/C(=O)Nc2ccccc2C(=O)N2CCCC2)c2ccccc2)cc1	Pf growth 48h 6.6µM, Pf growth 96h inconclusive
COC1CCCN(C(=O)c2ccc(OC3CCN(S(=O)(=O)N(C)C)CC3)cc2)C1 (stereo not given)	Pf growth 96h inconclusive (no result: SARS PLP yeast)
